Source: PubChem BioAssay (Tox21)
Inconclusive results are not listed. Calls of active or inactive are those of the source. Unless noted, calls follow the shape of the dose curve; as a rule, active = well fitted curve in the direction sought with a large enough effect in the repeat runs; inconclusive = weak or mixed curves; inactive = no such curve, though single readings can be large; an effect the other way counts as inactive or inconclusive.

Assays:
[1] = target: Retinoic acid receptor RXR-alpha (Homo sapiens) (UniProt P19793); assay: qHTS assay to identify small molecule agonists of the RXR signaling pathway (AID 1159527; calls by dose curve; also: nearly all actives have a fitted effect of over 35% in size; also: potency is read from the fitted curve at half-maximal effect)
Procedure, shortened: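 Fluorescence ratio readout (460 vs 530 nm) from GeneBLAzer RXR-alpha HEK 293T cells after 16 hr compound treatment; cells seeded 5 hr beforehand in low-serum, charcoal-stripped medium.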

[2] = qHTS assay to identify small molecule agonists of the RXR signaling pathway - cell viability counter screen (AID 1159529);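 also: HEK 293T cells carrying an RXR-alpha UAS beta-lactamase reporter; series mostly up to about 77 µM; nearly all actives have a fitted effect of over 50% in size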
Procedure, shortened: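 Viability read-out for the RXR-alpha agonist qHTS: luminescent CellTiter-Glo signal after 30 min at RT. HEK 293T bla reporter cells, 2% charcoal-stripped FBS, 16 hr compound incubation; tetraoctyl ammonium bromide as cytotoxic control.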

[3] = qHTS assay to identify small molecule antagonists of the retinoid acid receptor (RAR) signaling pathway - cell viability counter screen (AID 1159551); also: nearly all actives have a fitted effect of over 35% in size
Procedure, shortened: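 Viability of C3RL4 cells is quantified from ATP by luminescence after 6 h treatment at 37 C with compounds and 1 uM retinol.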

[4] = qHTS assay to identify small molecule antagonists of the retinoic acid receptor (RAR) signaling pathway (AID 1159552; also: nearly all actives have a fitted effect of over 50% in size)
Procedure, shortened: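 Using a RARE-driven luciferase construct in C3RL4 cells, retinol at 1 uM final provided the agonist stimulus while compounds were co-applied. After 6 hours at 37 C, luminescence was recorded to flag inhibitors of retinol signaling.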

[5] = qHTS assay to identify small molecule agonists of the retinoic acid receptor (RAR) signaling pathway (AID 1159553); also: potency is read from the fitted curve at half-maximal effect
Procedure, shortened: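 Compounds dissolved in DMSO were pinned onto C3RL4 cells seeded the previous day, and plates were held 6 hr at 37 C. RARE-driven luciferase output was then read by luminescence.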

[6] = qHTS assay to identify small molecule antagonists of the estrogen related receptor (ERR) signaling pathway - cell viability counter screen (AID 1224818);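 also: series mostly up to about 46 µM; viability measured after 17.5 h of compound exposure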
Procedure, shortened: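 Cytotoxicity check run alongside the ERR antagonist screen: cells exposed to test compounds 17.5 h at 37 C, viability taken as CellTiter-Fluor fluorescence intensity.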

[7] = qHTS assay to identify small molecule antagonists of the estrogen related receptor (ERR) signaling pathway (AID 1224819; also: series mostly up to about 46 µM; nearly all actives have a fitted effect of over 50% in size)
Procedure, shortened: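 ERR reporter cells were plated at 2,000 cells/well and left 6 h at 37 C/5% CO2 before pin-tool transfer of compounds in DMSO. After 18 h at 37 C, One-Glo was added and luminescence was read 30 min later at room temperature.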

[8] = qHTS assay to identify small molecule agonists of the estrogen related receptor (ERR) signaling pathway (AID 1224820)
Procedure, shortened: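 After 6 h plating (2,000 cells/well) and 18 h compound treatment at 37 C, ERR cells were lysed with One-Glo and luminescence read after 30 min at room temperature.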

[9] = qHTS assay to identify small molecule antagonists of the estrogen related receptor signaling pathway with the pleiotropic PPARgamma coactivator (PGC) cell viability counter screen (AID 1224822;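 also: series mostly up to about 46 µM; viability read after 17.5 h compound exposure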)
Procedure, shortened: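 Viable cell signal (CellTiter-Fluor, 30 min, 37 C/5% CO2) was measured in PGC/ERR cells after a 17.5 h compound incubation.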

[10] = system: estrogen-related receptor alpha (ERRalpha) with PGC-1alpha coactivator, human; assay: qHTS assay to identify small molecule antagonists of the estrogen related receptor signaling pathway with the pleiotropic PPARgamma coactivator (PGC) (AID 1224821; calls by dose curve;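 also: series mostly up to about 46 µM; lower luminescence signal means antagonism of PGC/ERR signalling; nearly all actives have a fitted effect of over 50% in size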)
Procedure, shortened: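 Luminescence from One-Glo luciferase reagent (30 min, room temperature) measured after 18 h compound treatment at 37 °C. Cells carry the PGC/ERR reporter and were seeded 6 h prior to dosing.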
% is scaled to controls: 0 for no effect and ±100 for the full control effect.

Retinoic acid receptor RXR-alpha (Homo sapiens), sequence (P19793 whole entry, looked up): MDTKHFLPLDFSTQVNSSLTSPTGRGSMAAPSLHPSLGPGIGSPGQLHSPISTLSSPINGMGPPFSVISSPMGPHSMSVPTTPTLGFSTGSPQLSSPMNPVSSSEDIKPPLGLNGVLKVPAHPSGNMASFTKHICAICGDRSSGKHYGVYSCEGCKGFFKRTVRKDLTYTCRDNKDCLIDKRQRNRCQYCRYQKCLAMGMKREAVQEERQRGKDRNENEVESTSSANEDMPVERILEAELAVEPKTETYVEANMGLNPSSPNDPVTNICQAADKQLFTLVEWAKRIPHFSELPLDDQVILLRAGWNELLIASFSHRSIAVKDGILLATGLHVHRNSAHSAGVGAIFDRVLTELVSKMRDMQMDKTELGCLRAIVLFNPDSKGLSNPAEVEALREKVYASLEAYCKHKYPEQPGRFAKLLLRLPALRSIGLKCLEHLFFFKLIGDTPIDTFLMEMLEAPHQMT

O=C(NCCc1c[nH]c2ccccc12)c1cccnc1
inactive: Potency [1] | outcome [2] | outcome [3] | outcome [4]
active: Potency [5] 21.1 µM

C#CC(C)N(C)C(=O)Nc1ccc(Cl)cc1 (stereo not given)
inactive: Potency [1] | outcome [2] | outcome [3] | outcome [4]
active: Potency [5] 38.5 µM

CC(C)C(=O)OCCc1ccccc1
inactive: Potency [1] | outcome [2] | outcome [3] | outcome [4] | Potency [5]

O=C(OCC1(COC(=O)c2cccnc2)CCCC(COC(=O)c2cccnc2)(COC(=O)c2cccnc2)C1O)c1cccnc1
inactive: Potency [1] | outcome [2] | outcome [3] | outcome [4] | Potency [5]

c1ccc2c(c1)ccc1c3ccccc3ccc21
active: Potency [5] 3.94 µM
inactive: Potency [1] | outcome [2] | outcome [3] | outcome [4]

CN1CCN(CC(=O)N2c3ccccc3C(=O)Nc3cccnc32)CC1
inactive: activation [1] 4.73% [at 6.98 µM] | activity change, negative = cytotoxicity [2] 0.873% [at 6.97 µM] | activity change, negative = cytotoxicity [3] 0.488% [at 8.39 µM] | outcome [6] | outcome [7] | outcome [8] | outcome [9]

O=S(O)(O)=S
inactive: activation [1] 4.57% [at 6.98 µM] | activity change, negative = cytotoxicity [2] 0.418% [at 6.97 µM] | activity change, negative = cytotoxicity [3] 0.445% [at 8.39 µM] | activation [5] -0.738% [at 8.36 µM]

O=C(OCC(O)CO)c1ccccc1Nc1ccnc2c(C(F)(F)F)cccc12 (stereo not given)
inactive: Potency [1] | outcome [2] | outcome [3] | Potency [5]

CN(CCOc1ccc(NS(C)(=O)=O)cc1)CCc1ccc(NS(C)(=O)=O)cc1
inactive: Potency [1] | outcome [2] | outcome [3] | outcome [6] | outcome [9]

C[C@@H](O)[C@H]1C(=O)N2C(C(=O)O)=C(SCCN=CN)C[C@H]12
inactive: Potency [1] | outcome [2] | outcome [3] | outcome [6] | outcome [7] | outcome [8] | outcome [10] | outcome [9]

N[C@@H](COP(=O)(O)O)C(=O)O
inactive: activation [1] 7.83% [at 15.8 µM] | activity change, negative = cytotoxicity [2] 11.4% [at 15.8 µM] | activity change, negative = cytotoxicity [3] -0.284% [at 19 µM] | outcome [6] | outcome [9]

FC(F)(F)c1ccccc1-n1ccnc1
inactive: Potency [1] | outcome [2] | outcome [3] | Potency [5] | outcome [6] | outcome [9]

CNS(=O)(=O)CCc1ccc2[nH]cc(C3CCN(C)CC3)c2c1
inactive: Potency [1] | outcome [2] | outcome [3] | outcome [6] | outcome [9]

CC(=O)CCCCn1c(=O)c2c(ncn2C)n(C)c1=O
inactive: Potency [1] | outcome [2] | outcome [3] | outcome [6] | outcome [7] | outcome [8] | outcome [10] | outcome [9]

CCN(CC)CC(=O)Nc1c(C)cccc1C
inactive: Potency [1] | outcome [2] | outcome [3] | Potency [5] | outcome [6] | outcome [7] | outcome [8] | outcome [10] | outcome [9]

Cc1ccccc1C(=O)Nc1ccc(C(=O)N2CCCC(N(C)C)c3ccccc32)cc1 (stereo not given)
inactive: Potency [1] | outcome [2] | outcome [3] | Potency [5]

CC(C)C[C@H](NC(=O)CNC(=O)[C@H](Cc1ccc(O)cc1)NC(=O)[C@H](CO)NC(=O)[C@H](Cc1c[nH]c2ccccc12)NC(=O)[C@H](Cc1cnc[nH]1)NC(=O)[C@@H]1CCC(=O)N1)C(=O)N[C@@H](CCCN=C(N)N)C(=O)N1CCC[C@H]1C(=O)NCC(N)=O (stereo in doubt)
inactive: Potency [1] | outcome [2] | outcome [3] | Potency [5]

NC(CO)C(=O)NNCc1ccc(O)c(O)c1O (stereo not given)
inactive: Potency [1] | outcome [2] | outcome [3] | outcome [6] | outcome [7] | outcome [8] | outcome [10] | outcome [9]

COc1ccc2c(c1)C(=O)N(CCc1ccc(S(=O)(=O)NC(=O)NC3CCCCC3)cc1)C(=O)C2(C)C
inactive: Potency [1] | outcome [2] | outcome [3] | Potency [5]

NCCS
inactive: Potency [1] | outcome [2] | outcome [3] | outcome [6] | outcome [7] | outcome [8] | outcome [10] | outcome [9]

CC(=C(CCOC(=O)C(C)C)SSC(CCOC(=O)C(C)C)=C(C)N(C=O)Cc1cnc(C)nc1N)N(C=O)Cc1cnc(C)nc1N
inactive: Potency [1] | outcome [2] | outcome [3] | Potency [5]

CC(C)=O
inactive: Potency [1] | outcome [2] | outcome [3] | Potency [5]

CCN1CCc2nc(N)oc2CC1
inactive: Potency [1] | outcome [2] | outcome [3] | outcome [6] | outcome [9]

CC(C)NCC(O)COc1cccc2[nH]ccc12 (stereo not given)
inactive: Potency [1] | outcome [2] | outcome [3] | outcome [6] | outcome [9]

CCOC(=O)c1ncn2c1CN(C)C(=O)c1cc(F)ccc1-2
inactive: Potency [1] | outcome [2] | outcome [3] | outcome [6] | outcome [9]

CC(C)NCC(O)COc1ccc(COCCOC(C)C)cc1 (stereo not given)
inactive: Potency [1] | outcome [2] | outcome [3] | outcome [6] | outcome [9]

Cc1cccc(C)c1OCC(C)N (stereo not given)
inactive: Potency [1] | outcome [2] | outcome [3] | outcome [6] | outcome [7] | outcome [8] | outcome [10] | outcome [9]

O=Cc1ccc(Cl)c(Cl)c1
inactive: Potency [1] | outcome [2] | outcome [3] | Potency [5]

COCCOC(=O)C1=C(C)NC(C)=C(C(=O)OC(C)C)C1c1cccc([N+](=O)[O-])c1 (stereo not given)
inactive: Potency [1] | outcome [2] | outcome [3] | outcome [6]

COC(=O)[C@@H]1[C@H]2C[C@H]3c4[nH]c5ccccc5c4CCN3C[C@@H]2CC[C@@H]1O
inactive: Potency [1] | outcome [2] | outcome [3] | outcome [6] | outcome [7] | outcome [10] | outcome [9]

COc1ccc(C2CNC(=O)C2)cc1OC1CCCC1 (stereo not given)
inactive: Potency [1] | outcome [2] | outcome [3] | outcome [6] | outcome [7] | outcome [8] | outcome [10] | outcome [9]

OCCCCC(O)CO (stereo not given)
active: Potency [1] 11.6 µM
inactive: outcome [2] | outcome [3] | Potency [5]

CCCC/C=C/C=C\C=O
inactive: Potency [1] | outcome [2] | outcome [3] | Potency [5]

CC(C)CC(=O)O
active: Potency [1] 10.7 µM
inactive: outcome [2] | outcome [3] | Potency [5]

CCN(C)C(=O)Oc1cccc([C@H](C)N(C)C)c1
inactive: Potency [1] | outcome [2] | outcome [3] | Potency [5]

Cc1cc(C(C)(C)C)c(O)c(C)c1CC1=NCCN1
inactive: Potency [1] | outcome [2] | outcome [3] | outcome [6] | outcome [9]

CN1C(C)(C)CCCC1(C)C
inactive: Potency [1] | outcome [2] | outcome [3] | Potency [5]

C[C@H](N)[C@H](O)c1cccc(O)c1
inactive: Potency [1] | outcome [2] | outcome [3] | Potency [5]

Nc1nnc(-c2cccc(Cl)c2Cl)c(N)n1
inactive: Potency [1] | outcome [2] | outcome [3] | outcome [6] | outcome [9]

CCCN1C[C@H](CSC)C[C@@H]2c3cccc4[nH]cc(c34)C[C@H]21
inactive: Potency [1] | outcome [2] | outcome [3] | outcome [6] | outcome [9]

Brc1ccc(-c2ccccc2)cc1
inactive: Potency [1] | outcome [2] | outcome [3] | Potency [5]

Cc1ccccc1N=O
inactive: Potency [1] | outcome [2] | outcome [3] | Potency [5]

O=C(CCNNC(=O)c1ccncc1)NCc1ccccc1
inactive: Potency [1] | outcome [2] | outcome [3] | outcome [6] | outcome [9]
